Source: PubChem
This is one part of a sample in which hits are shown more often than they occur.
ST2 IL33 inh: inhibitors of human ST2 (IL1RL1) binding to IL-33, primary screen, biochemical, AlphaLISA | AlphaLISA ST2-Fc/biotin-IL-33 interaction, 1 h | inhibition, % for hits at 17 µM | Interleukin-1 receptor-like 1 (Homo sapiens), Q01638 | AID 1259354, 2018 | 2.3% of 78,000 active; in the data active = inhibition above about 30%
Target sequence (Q01638 whole entry, looked up): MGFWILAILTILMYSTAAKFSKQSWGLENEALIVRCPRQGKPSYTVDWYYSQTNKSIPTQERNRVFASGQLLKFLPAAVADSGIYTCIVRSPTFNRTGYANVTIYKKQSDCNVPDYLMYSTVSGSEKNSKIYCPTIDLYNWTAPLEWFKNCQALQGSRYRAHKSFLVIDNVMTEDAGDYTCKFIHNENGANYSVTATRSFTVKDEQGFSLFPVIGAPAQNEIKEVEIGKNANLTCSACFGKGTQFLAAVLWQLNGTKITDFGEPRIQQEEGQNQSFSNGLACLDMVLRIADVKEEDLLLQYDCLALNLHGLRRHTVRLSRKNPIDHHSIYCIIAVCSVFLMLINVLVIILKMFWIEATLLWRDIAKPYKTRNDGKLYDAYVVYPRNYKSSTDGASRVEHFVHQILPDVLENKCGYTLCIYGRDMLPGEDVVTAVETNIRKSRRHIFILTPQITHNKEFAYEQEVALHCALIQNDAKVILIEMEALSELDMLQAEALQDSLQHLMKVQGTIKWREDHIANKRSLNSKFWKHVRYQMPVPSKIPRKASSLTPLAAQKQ
Numbers without * were called inactive; i = inactive; ! = not confirmed by another sample.

SMILES	ST2 IL33 inh
Cc1c(Cc2ccccc2)c(NCCCO)n2c(nc3ccccc32)c1C#N	i
CCc1nc(NC)nc(OC)n1	68%*
CN(CCOc1ccccc1)c1ncnc2[nH]ccc12	i
CN(C)c1ccc(C=C2c3cc([N+](=O)[O-])cc([N+](=O)[O-])c3-c3c2cc([N+](=O)[O-])cc3[N+](=O)[O-])cc1	42%*
O=C(CSc1nc2ccccc2s1)Nc1ccccc1	i
CCOC(=O)C(CC)Sc1nc2c(c(=O)n1-c1ccc(C)cc1)SCC2 (stereo not given)	i
CCc1nnc(NC(=O)CSc2ncn[nH]2)s1	i
CC(C)(C)CC(=O)Nc1ccc(Nc2ccccc2)cc1	33%*
CNc1nc2c(C)cccn2c(=O)c1C=Nc1ccccc1	33%*
O=C(NCCO)C(=O)Nc1ccc(Cl)cc1	i
O=C1Nc2ccccc2C(O)(C(=O)NCc2ccco2)N1c1c(F)cccc1F (stereo not given)	i
CC1CCN(CCNS(=O)(=O)c2cc(Br)cc3c2N(C(=O)C2CC2)CC3)CC1	i
O=C(NCCCN1CCCC1)c1cc(=O)[nH]c2ccc(S(=O)(=O)N3CCCC3)cc12	i
COC(=O)c1c[nH]n2c(=O)c(Cc3ccccc3F)c(C)nc12	i
O=C1NN(c2ccc(Cl)c(Cl)c2)C(=O)/C1=C/c1ccc(-c2ccc3c(c2)C(=O)NC3=O)o1	i
COc1ccc2oc(=Nc3ccccc3OC)c(C(N)=O)cc2c1	i
Cc1ccc(-n2c(N)c(C#N)c3nc4ccccc4nc32)cc1Cl	i
O=c1[nH]c(SCc2nc3ccc([N+](=O)[O-])cc3[nH]2)nc2ccccc12	i
O=C(C[C@@H]1CCNC[C@@H]1Cc1cc(COc2ccccc2)on1)N1CCN(Cc2ccccc2)CC1	i
COc1ccc(N2C(=O)CC(NCCc3ccc(O)c(O)c3)C2=O)cc1 (stereo not given)	i
O=C(N[C@H]1C[C@H]2C(=O)NC[C@@H](CCC(=O)N3CCN(c4ccccn4)CC3)N2C1)C1CC1	i
Cc1ccc(CNC(=O)c2ccc(Cn3nnc4ccsc4c3=O)cc2)cc1	i
COc1cccc(Nc2nc3ccccc3nc2NS(=O)(=O)c2ccc(NC(C)=O)cc2)c1	37%*
O=C1NCc2ccc(S(=O)(=O)NC3CCCCCC3)cc21	i
COC(=O)CCN1CCOC(Cc2cccc3ccccc23)C1 (stereo not given)	i
SMILES	ST2 IL33 inh
O=C(O)Cc1ccccc1[N+](=O)[O-]	i
CCOC(=O)c1oc2ccccc2c1NC(=O)C1CC1	i
CC1=CC(=O)C=C(C)C1=NOC(=O)c1ccc([N+](=O)[O-])cc1[N+](=O)[O-]	i
Cc1cccc(N2C(=O)CC(N3CCN(c4ccc(F)cc4)CC3)C2=O)c1 (stereo not given)	i
N#Cc1cccc(CN2CC[C@H](c3nnc(-c4cccnc4)o3)C2)c1	i
Cc1ccc(-c2nc3cnccn3c2NC2CCCCC2)o1	i
CCCOc1ccc2oc(=O)c3c(c2c1)CCCN3C(=O)CN1CCCCCC1	i
C=CCSc1nnc2n(C)c(=O)c3c(n12)-c1ccccc1CC31CCCCC1	38%*
O=C(CCC1CCCN(Cc2cn[nH]c2-c2ccc(Cl)cc2)C1)NC1CC1 (stereo not given)	i
Cn1ncc2c(=O)[nH]c(CN3CCOC(CCCc4ccccc4)C3)nc21 (stereo not given)	i
COc1cc(C=O)cc(C=O)c1O	i
O=C(NCCCN1CCCCC1)c1ccc(Nc2cc(-c3ccccc3)ncn2)cc1	i
[CH2-][N+](C)(C)COP(=O)(O)OP(=O)(O)OC[C@H]1O[C@@H](n2ccc(N)nc2=O)[C@H](O)[C@@H]1O	i
COc1ccccc1/C=C1/C(=O)N(c2ccccc2)N=C1C	i
OCC#Cc1ccc(CN2CCC3(CCOCC3)CC2)cc1	i
c1cnc(-c2cc(NCc3cccnc3)nc3[nH]ccc23)nc1	35%*
O=C1CN(C(=O)c2ccc(F)c(Cl)c2)CC(OCc2ccccn2)CN1Cc1ccccc1 (stereo not given)	i
OCCN=c1scc(-c2ccc(Br)cc2)n1-c1ccccc1	39%*
CCCOc1ccc(C(=O)Nc2ccc(OCC)cc2)cc1	i
Cc1nc2ccccc2n1C(=O)c1ccccc1[N+](=O)[O-]	i
COc1ccc(C2CC(=O)C3=C(C2)Nc2ccccc2NC3c2ccc(C)s2)cc1 (stereo not given)	30%*
COc1ccc(N2CCN(Cc3ccc4nonc4c3)C(C)C2)cc1 (stereo not given)	31%*
CC1=CCC2CC1C(c1ccc(N(C)C)cc1)OC2(C)C (stereo not given)	60%*
CNc1ncc(CN(C)c2nc(-c3cccnc3)nc3c2cnn3C)cn1	46%*
Cc1c(C=O)c2ccccc2n1CC(=O)N1CCCc2ccccc21	i
SMILES	ST2 IL33 inh
O=S(=O)(c1ccc(Cl)c(Cl)c1)N1CCCCC1	i
Cc1ccc(-c2noc([C@@H]3C[C@@H](O)CN3Cc3ccc([N+](=O)[O-])cc3)n2)cc1F	i
COc1ccc(-c2nc(CN(CCO)Cc3cccs3)c(C)o2)c(OC)c1	i
CN(C)S(=O)(=O)Nc1ccc2c(c1)NC(=O)CC2c1cc2ccccc2o1 (stereo not given)	i
CCOc1ccc(C2C(C(=O)Nc3cc(C)ccn3)=C(C)NC3=C2C(=O)CCC3)cc1 (stereo not given)	i
O=C1c2ccccc2C(=O)C1c1nc2ccccc2[nH]1	i
COc1ccc2nc(SCc3ccc(C)cc3)[nH]c2c1	i
CN(CCn1cccn1)c1nc(-c2cccnc2)nc2c1cnn2C	i
CCCOc1cccc(C(=O)Nc2ccccc2Cl)c1	i
COc1ccc(Cl)cc1NC(=O)c1cc(-c2ccco2)on1	i
Cc1ccc(N2C(=O)C(C)SC23C(=O)Nc2ccccc23)cc1 (stereo not given)	i
COc1cccc(/C=C2\CS/C(=C\c3cccc(OC)c3OC)C2=O)c1OC	39%*
Cc1ccc(NC(=O)CN2C(=O)C3CCCCN3c3ccc(S(=O)(=O)N4CCCCC4)cc32)cc1 (stereo not given)	i
Cc1ccc(C2Nc3ccc(C(=O)c4ccccc4)cc3NC3=C2C(=O)CCC3)cc1 (stereo not given)	i
Cc1ccc(C(=O)c2ccc(Cl)cc2)cc1[N+](=O)[O-]	42%*
CNc1nc2c(C)cccn2c(=O)c1C=Nc1ccc(Cl)cc1	i
Cc1ccccc1NCN1C(=O)c2cccc([N+](=O)[O-])c2C1=O	i
COc1ccccc1/C=C1\SC(N2CC(C)OC(C)C2)=NC1=O (stereo not given)	i
Cn1c(CN2CCC(n3cc(CCCO)nn3)CC2)cc2ccccc21	i
COc1ccc(NC(=O)Cc2c(C(=O)O)[nH]c3ccc(Cl)cc23)c(OC)c1	i
O=C(NC1CCCC1)c1ccc(N2CCC(NCC3OCCc4ccccc43)CC2)cc1 (stereo not given)	i
CSC1=N/C(=C\c2cc(Br)ccc2OCC(=O)O)C(=O)S1	i
CN1C[C@@H](NC(=O)NC2CCCCC2)C[C@H]1c1nc(-c2ccc3c(c2)OCO3)no1	i
CN(C)c1ccc(C(=O)N[C@H]2C[C@@H](c3nc(-c4cccnc4)no3)N(C)C2)cc1	58%*
COc1cc(CN2CCN(c3ncccn3)CC2)cc(Br)c1O	i
COc1ccc(C(=O)O/N=C(/N)Cc2ccc(Cl)cc2)cc1	i
COc1ccccc1-n1c(SCC(=O)N2CCCC2)nc2c(c1=O)SCC2	i
O=C1c2cccc([N+](=O)[O-])c2C(=O)N1C1CCCCCCC1	36%*
CC(C)N=C(NS(=O)(=O)c1cccs1)c1ccccc1	i
CCSc1nc2c(c(=O)[nH]1)C(c1cc(OC)c(OC)c(OC)c1)C1=C(CCCC1=O)N2 (stereo not given)	i
